# Laboratory results published in the supplement of paper PMC8728848.
# Only a selection was taken, and the strongest signals are over-represented in it overall.
# B1: PX15642A-pgi-501-20-501 (Parabacteroides gingivalis) (protein)
# chain: CELDRDPEGKDFQQPYTSFVQTKQNRDGLYALLRNTENPRMHFYQELQSDMYCTTITDGNSLAPFVNWDLGILNDHGRADEDEVSGIAGYYFVYNRLNQQANAFVNNTEAALQNQVYKNSTEIANAKSFLAEGKVLQALAIWRLMDRFSFHESVTEVNSGAKDLGVILLKEYNPGYIGPRATKAQCYDYILSRLSEAIEVLPENRESVLYVSRDYAYALRARIYLALGEYGKAAADAKMVVDKYPLIGAADASEFENIYRSDANNPEIIFRGFASATLGSFTATTLNGAAPAGKDIKYNPSAVPFQWVVDLYENEDFRKSVYIAKVVKKDKGYLVNKFLEDKAYRDVQDKPNLKVGARYFSVAEVYLILVESALQTGDTPTAEKYLKALSKARGAEVSVVNMEALQAERTRELIGEGSRLRDMVRWSIPNNHDAFETQPGLEGFANTTPLKAQAPVGFYAYTWEFPQRDRQTNPQLIKNWPI
# Experiments:
# Experiment in all cases: glycan array binding signal (z-score within array); higher = stronger binding
# Settings in all cases: glycan notation: IUPAC condensed, linker removed
# [1] = molecular target: GalNAc(b1-4)GlcNAc(b1-3)GalNAc(b1-4)GlcNAc
# Method in brief: (§1)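 Columns mapping to the same glycan were averaged after glycan names were converted to IUPAC-condensed notation. The data come from 3228 arrays in the Consortium for Functional Glycomics database, limited to those with an available protein sequence. Binding is reported as a within-array Z-score averaged across arrays of one protein sequence and across linkers.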
# Glc(a1-6)Glc(a1-6)Glc = molecular target: Glc(a1-6)Glc(a1-6)Glc
# Method in brief: as §1
# [2] = molecular target: GlcNAc(b1-2)Man(a1-3)[GlcNAc(b1-2)Man(a1-6)]Man(b1-4)GlcNAc(b1-4)[Fuc(a1-6)]GlcNAc
# Method in brief: as §1
# [3] = molecular target: GlcNAc(b1-2)[GlcNAc(b1-6)]Man(a1-6)[GlcNAc(b1-4)][GlcNAc(b1-2)Man(a1-3)]Man(b1-4)GlcNAc(b1-4)GlcNAc
# Method in brief: as §1
# [4] = molecular target: GlcNAc(b1-3)Gal(b1-4)GlcNAc(b1-3)Gal(b1-4)GlcNAc(b1-2)Man(a1-3)[GlcNAc(b1-3)Gal(b1-4)GlcNAc(b1-3)Gal(b1-4)GlcNAc(b1-2)Man(a1-6)]Man(b1-4)GlcNAc(b1-4)GlcNAc
# Method in brief: as §1
# [5] = molecular target: GlcNAc(b1-3)Gal(b1-4)GlcNAc(b1-3)[GlcNAc(b1-3)Gal(b1-4)GlcNAc(b1-3)]GalNAc
# Method in brief: as §1
# [6] = molecular target: GlcNAc(b1-4)GlcNAc(b1-4)GlcNAc(b1-4)GlcNAc(b1-4)GlcNAc
# Method in brief: as §1
# [7] = molecular target: Man(a1-3)[Man(a1-6)]Man(a1-6)[Man(a1-2)Man(a1-3)]Man(b1-4)GlcNAc(b1-4)GlcNAc
# Method in brief: as §1
# Man(b1-4)GlcNAc = molecular target: Man(b1-4)GlcNAc
# Method in brief: as §1
# [8] = molecular target: Neu5Ac(a2-3)Gal(b1-3)[Neu5Ac(a2-6)]GlcNAc(b1-3)[Fuc(a1-3)[Gal(b1-4)]GlcNAc(b1-6)]Gal(b1-4)Glc
# Method in brief: as §1
# [9] = molecular target: Neu5Ac(a2-3)Gal(b1-4)GlcNAc(b1-3)Gal(b1-4)GlcNAc(b1-2)Man(a1-3)[Neu5Ac(a2-3)Gal(b1-4)GlcNAc(b1-3)Gal(b1-4)GlcNAc(b1-2)Man(a1-6)]Man(b1-4)GlcNAc(b1-4)GlcNAc
# Method in brief: as §1
# [10] = molecular target: Neu5Ac(a2-3)Gal(b1-4)GlcNAc(b1-3)Gal(b1-4)GlcNAc(b1-3)GalNAc
# Method in brief: as §1
# [11] = molecular target: Neu5Ac(a2-3)Gal(b1-4)GlcNAc6S
# Method in brief: as §1
# [12] = molecular target: Neu5Ac(a2-3)Gal(b1-4)[Fuc(a1-3)]GlcNAc(b1-3)GalNAc
# Method in brief: as §1
# [13] = molecular target: Neu5Ac(a2-3)Gal6S(b1-4)[Fuc(a1-3)]GlcNAc
# Method in brief: as §1
# [14] = molecular target: Neu5Ac(a2-3)[GalNAc(b1-4)]Gal(b1-4)GlcNAc(b1-3)GalNAc
# Method in brief: as §1
# [15] = molecular target: Neu5Ac(a2-6)Gal(b1-4)GlcNAc
# Method in brief: as §1
# [16] = molecular target: Neu5Ac(a2-6)Gal(b1-4)GlcNAc(b1-3)Gal(b1-4)GlcNAc(b1-3)Gal(b1-4)GlcNAc(b1-2)Man(a1-3)[Neu5Ac(a2-6)Gal(b1-4)GlcNAc(b1-3)Gal(b1-4)GlcNAc(b1-3)Gal(b1-4)GlcNAc(b1-2)Man(a1-6)]GalNAc
# Method in brief: as §1
# [17] = molecular target: Neu5Ac(a2-6)GalNAc(b1-4)GlcNAc6S
# Method in brief: as §1
# [18] = molecular target: Neu5Ac(a2-8)Neu5Ac(a2-3)[GalNAc(b1-4)]Gal(b1-4)Glc
# Method in brief: as §1
# [19] = molecular target: Neu5Ac(a2-8)Neu5Ac(a2-8)Neu5Ac(a2-3)[Gal(b1-3)GalNAc(b1-4)]Gal(b1-4)Glc
# Method in brief: as §1
# [20] = molecular target: Neu5Ac(a2-8)Neu5Ac(a2-8)Neu5Ac(a2-3)[GalNAc(b1-4)]Gal(b1-4)Glc
# Method in brief: as §1
# [21] = molecular target: Neu5Ac(a2-8)Neu5Gc(a2-3)Gal(b1-4)GlcNAc
# Method in brief: as §1
# [22] = molecular target: Neu5Gc(a2-3)Gal(b1-4)GlcNAc(b1-3)Gal(b1-4)GlcNAc(b1-2)Man(a1-3)[Neu5Gc(a2-3)Gal(b1-4)GlcNAc(b1-3)Gal(b1-4)GlcNAc(b1-2)Man(a1-6)]Man(b1-4)GlcNAc(b1-4)GlcNAc
# Method in brief: as §1
# [23] = molecular target: Neu5Gc(a2-3)Gal(b1-4)[Fuc(a1-3)]GlcNAc
# Method in brief: as §1
# [24] = molecular target: Neu5Gc(a2-8)Neu5Gc(a2-6)Gal(b1-4)GlcNAc
# Method in brief: as §1
binder,measurement,setting,value
B1,glycan array binding signal (z-score),[1],5.6
same,glycan array binding signal (z-score),Glc(a1-6)Glc(a1-6)Glc,1.35
same,glycan array binding signal (z-score),[2],0.116
same,glycan array binding signal (z-score),[3],-0.076
same,glycan array binding signal (z-score),[4],2.32
same,glycan array binding signal (z-score),[5],0.014
same,glycan array binding signal (z-score),[6],0
same,glycan array binding signal (z-score),[7],0.018
same,glycan array binding signal (z-score),Man(b1-4)GlcNAc,0.033
same,glycan array binding signal (z-score),[8],-0.808
same,glycan array binding signal (z-score),[9],0.992
same,glycan array binding signal (z-score),[10],-0.213
same,glycan array binding signal (z-score),[11],-0.486
same,glycan array binding signal (z-score),[12],3.38
same,glycan array binding signal (z-score),[13],-1.24
same,glycan array binding signal (z-score),[14],-1.14
same,glycan array binding signal (z-score),[15],-0.264
same,glycan array binding signal (z-score),[16],2.23
same,glycan array binding signal (z-score),[17],0.286
same,glycan array binding signal (z-score),[18],-0.038
same,glycan array binding signal (z-score),[19],1.75
same,glycan array binding signal (z-score),[20],0.122
same,glycan array binding signal (z-score),[21],15.5
same,glycan array binding signal (z-score),[22],0.077
same,glycan array binding signal (z-score),[23],-0.476
same,glycan array binding signal (z-score),[24],-0.753
